High-throughput results as filed in PubChem BioAssay.
In the library only some 1.5% were active in any assay of this set; here they are far more common.
Rin1-Abl PPI inh: blocks binding of human Rin1 to Abl; TR-FRET Rin1/Abl binding, biochemical; AID 588664; inhibition, % at 7.35 µM; 0.4% of 360,000 active; P00519+Q13671; in the data active means inhibition above about 5%, passing the limit was not always enough
HGIII-sPLA2 inh: Blocks human group III sPLA2 activity; QFRET BODIPY PC-A2 liposome hydrolysis, fluorescence; inhibition, % at 12.2 µM; 0.56% of 370,000 active; Q9NZ20; AID 743126;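 active means inhibition above mean plus 3 SD of compounds lying within the high and low control bounds, cut at about 19% in these data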;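 further: 0% = median of test compound wells and 100% = no enzyme DMSO wells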
AI-2 QS mod: Vibrio harveyi AI-2 quorum sensing modulation | Vibrio harveyi JMH597 AI-2 luminescence/OD600 ratio, 9 h; stronger effect = lower value; strain lacks LuxN and CqsS sensors; 0 = neutral-control median | activity change, % at 7.5 µM | 0.4% of 300,000 active | AID 2094; in the data active means activity change below about -75%, passing the limit was not always enough;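 further: luminescence divided by OD600 gain over 9 h not by final OD600 alone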
ARNT TACC3 PPI: ARNT/TACC3 interaction disruption; Q9Y6A5; AlphaScreen His-ARNT PAS-B/GST-TACC3 binding, luminescence; TACC3 fragment carries E629A point mutation; inhibition, % at 9.99 µM; 0.66% of 390,000 active; AID 623870;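 active means mean inhibition of replicates at least 50% and at least half of replicates each reaching 50%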;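 further: 0% = complete ARNT plus TACC3 wells and 100% = ARNT alone without TACC3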
JMH597 growth: retest: blocks Vibrio harveyi JMH597 growth; shares compounds with AI-2 QS mod; OD600 absorbance, 9 h; lacks LuxN and CqsS sensors; growth inhibition, % at 7.5 µM; 1% of 750 active; AID 2726;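 active means every replicate shows growth inhibition above 50%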
BB721 const-QS lum: retest counter-screen: lowers luminescence of constitutive-QS Vibrio harveyi BB721; shares compounds with AI-2 QS mod; 9 h; inhibition, % at 7.5 µM; 95% of 750 active; AID 2727;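 active means inhibition above about 80% in every replicate, not just on average, limit read from the data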
BB721 growth: retest: inhibitors of Vibrio harveyi BB721 growth | OD600 absorbance, 9 h | growth inhibition, % at 7.5 µM | 3% of 750 active | shares compounds with AI-2 QS mod | AID 2728;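 active means every replicate shows growth inhibition above 50%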
JMH597 AI-2 mod: Vibrio harveyi AI-2 signaling luminescence modulation – JMH597 strain, confirmation; inhibition, % at 7.5 µM; Vibrio harveyi JMH597 AI-2 quorum sensing luminescence, 9 h; luxN and CqsS knockout, AI-2 only; 97% of 750 active; shares compounds with AI-2 QS mod;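 active means every replicate shows more than 75% inhibition of signal versus neutral control wells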
Active calls of the source: *; ? = inconclusive; . = no result given.

SMILES	Rin1-Abl PPI inh	HGIII-sPLA2 inh	AI-2 QS mod	ARNT TACC3 PPI	others
Cn1cnc(S(=O)(=O)N2CC[C@@H]3[C@H](CO)Nc4ccc(C#Cc5ccc(F)cc5)cc4[C@@H]32)c1	.	.	.	3.5
COc1cccc2[nH]c3c(=O)[nH]cnc3c12	-3.3	4.9	23.7	-3.7
O=C(/C=C/c1cccc(F)c1)NCc1ccc2c(c1)OCO2	5.8	-2.0	-88.5*	-1.4	JMH597 growth=-5.9;BB721 const-QS lum=96.4*;BB721 growth=-10.0;JMH597 AI-2 mod=96.9*
COc1ccc(CNC(=S)Nc2cccc(C)c2)cc1	0.9	0.4	-51.3	0.5
COc1ccccc1OCC(=O)NCc1cccs1	3.1	4.3	13.8	45.3*
CS(=O)(=O)N1Cc2ccccc2CC1C(=O)O (stereo not drawn)	0.6	5.0	13.0	-1.6
N#Cc1nccnc1S(=O)(=O)c1cccs1	.	8.9	-132.0*	.
C[C@H]1CCCCO[C@H](CN(C)Cc2ccc3c(c2)OCO3)[C@@H](C)CN([C@@H](C)CO)C(=O)c2cc(NC(=O)Nc3ccc(C(F)(F)F)cc3)ccc2O1	.	.	.	57.4*
COC(=O)c1cnc(Nc2nc(C(N)c3ccccc3Cl)cs2)nc1C(F)(F)F (stereo not drawn)	2.0	12.5	.	.
CC(=O)Nc1ccc2c(c1)C(=O)N(C)[C@H]1CC[C@H](CC(=O)Nc3cn(C)nc3C)O[C@H]1CO2	.	.	.	3.1
O=C(C[C@@H]1CC[C@H]2[C@@H](COC[C@@H](O)CN2Cc2nccs2)O1)NCc1ccccc1Cl	.	.	.	2.2
C[C@H]1CN([C@@H](C)CO)C(=O)Cc2cc(NS(=O)(=O)c3cccs3)ccc2O[C@@H]1CN(C)CC1CCCCC1	.	.	.	2.3
Clc1ccc(CON/C=N/c2ncnc3sccc23)c(Cl)c1	1.7	-1.3	-94.8*	-8.9	JMH597 growth=8.0;BB721 const-QS lum=89.6*;BB721 growth=21.7;JMH597 AI-2 mod=93.6*
Nc1c(C(=O)Nc2ccccc2F)sc2nc(-c3cccnc3)ccc12	-3.6	-13.5	3.3	-8.6
C[C@@H]1CN([C@@H](C)CO)C(=O)c2cccc(NC(=O)c3nc4ccccc4s3)c2O[C@@H]1CN(C)Cc1ccncc1	.	.	.	1.7
O=C1CN(CC(=O)N2CCCCC2)c2ccccc2O1	-4.2	3.0	21.4	22.4
c1ccc(CNc2nc(-c3cccnc3)cs2)cc1	-0.1	-4.5	-82.6*	6.8	JMH597 growth=21.8;BB721 const-QS lum=94.0*;BB721 growth=12.1;JMH597 AI-2 mod=96.5*
Cc1cccc(/C=N/n2c(-c3ccccn3)n[nH]c2=S)c1	.	.	16.5	.
CC(Cc1cccnc1)NC(=O)c1cc(COc2c(F)cccc2F)on1 (stereo not drawn)	2.9	-0.1	?	-1.8	JMH597 growth=-17.2;BB721 const-QS lum=87.7*;BB721 growth=-5.6;JMH597 AI-2 mod=91.6*
C[C@@H]1CCCCO[C@H](CN(C)C(=O)c2ccccc2)[C@@H](C)CN([C@@H](C)CO)C(=O)c2cc(NC(=O)Nc3ccccc3)ccc2O1	.	.	.	5.7
O=C(C[C@H]1CC[C@@H](NC(=O)CN2CCOCC2)[C@H](CO)O1)NCCc1ccncc1	.	.	.	9.3
C[C@@H](O)C#Cc1cnc2c(c1)C(=O)N([C@@H](C)CO)C[C@H](C)[C@@H](CN(C)Cc1ccccn1)O2	.	.	.	13.0
Cc1c(C(=O)N/N=C/c2ccncc2)no[n+]1[O-]	-1.1	7.1	27.9	69.1*
Cc1cc(C)cc(NC(=O)COC(=O)c2n[nH]c3ccccc23)c1	-2.0	-52.3	-88.7*	-2.8	JMH597 growth=-7.7;BB721 const-QS lum=95.8*;BB721 growth=-22.8;JMH597 AI-2 mod=96.4*
O=C(NCc1ccccn1)c1ccc(Cl)c(S(=O)(=O)N2CCCCCC2)c1	-0.4	0.2	6.6	46.2*
SMILES	Rin1-Abl PPI inh	HGIII-sPLA2 inh	AI-2 QS mod	ARNT TACC3 PPI	others
NC(=S)N/N=C/c1ccccc1OC(=O)c1cc2ccccc2oc1=O	-1.5	13.0	1.4	50.9*
CCCCOC(=O)Nc1ccc(S(=O)(=O)Nc2ncccn2)cc1	1.4	0.3	-90.6*	.	JMH597 growth=-15.6;BB721 const-QS lum=95.8*;BB721 growth=-17.7;JMH597 AI-2 mod=97.1*
COc1ccc(NC(=O)CNc2cccc(C#N)c2)cc1Cl	-1.7	-7.6	-79.9*	-18.3
Cc1ccc(-c2[nH]ncc2C(=O)c2ccc(Br)cc2)c(O)c1	-2.3	-124.8	-95.3*	5.8	JMH597 growth=13.5;BB721 const-QS lum=97.4*;BB721 growth=-4.8;JMH597 AI-2 mod=98.1*
COC(=O)Nc1ccc(S(=O)(=O)Nc2ncccn2)cc1	0.5	0.1	25.1	-1.8
O=C(NNC1=C(C(=O)C(F)(F)F)CCC1)c1ccccc1O	-1.3	6.7	3.0	63.2*
Cc1cccc(NC(=O)CO/N=C/c2ccc3c(c2)OCO3)c1	-0.2	-11.5	-89.4*	-1.4	JMH597 growth=12.0;BB721 const-QS lum=95.7*;BB721 growth=22.2;JMH597 AI-2 mod=96.6*
O=C(O)COc1ccccc1/C=N/NC(=O)c1cc(-c2ccccc2)nc2ccccc12	0.4	-6.9	17.8	23.1
CC(=O)c1cccc(NC(=O)CCC(=O)c2ccc(F)cc2)c1	1.3	-5.5	-6.5	-3.7
Cc1ccc(Sc2ccc(N)cc2C#N)cc1	-3.1	-4.6	-81.3*	-0.5
CCc1ccc(NC(=O)[C@H](C)NC(=O)C2CCN(C(=O)[C@@H](N)CC(C)C)CC2)cc1	-0.4	-0.1	17.0	-1.4
CCCCSc1nnc2[nH]c(=O)cc(N)n12	2.8	1.1	13.7	-6.1
O=C(Cn1c(=O)oc2cc(S(=O)(=O)NCc3ccccc3)ccc21)NCc1ccco1	1.0	-8.7	?	-4.5	JMH597 growth=5.3;BB721 const-QS lum=99.8*;BB721 growth=-47.2;JMH597 AI-2 mod=99.9*
O=[N+]([O-])c1ccc(N/N=C/c2cccc(O)c2O)cc1	2.0	19.2	-81.9*	-2.4	JMH597 growth=32.5;BB721 const-QS lum=92.7*;BB721 growth=16.0;JMH597 AI-2 mod=96.2*
CC(C)S(=O)(=O)c1cnc(-c2ccccn2)nc1N	-1.6	-0.7	11.0	74.2*
COc1ccc(CNC(=S)Nc2cccc(Cl)c2)cc1	2.5	-13.2	-83.7*	.	JMH597 growth=-0.3;BB721 const-QS lum=94.9*;BB721 growth=7.2;JMH597 AI-2 mod=94.7*
COc1ccc(CC(=O)O/N=C(\N)c2ccc(C)cc2)cc1	-2.3	2.6	-89.0*	-6.0	JMH597 growth=-35.5;BB721 const-QS lum=96.3*;BB721 growth=-56.3;JMH597 AI-2 mod=97.1*
COc1ccc(CNC(=O)Nc2cccc(Cl)c2)cc1	2.1	.	-93.9*	-1.5	JMH597 growth=0.2;BB721 const-QS lum=97.3*;BB721 growth=14.2;JMH597 AI-2 mod=98.0*
Cc1ccc(-c2ccc3c(c2)O[C@H](CN(C)C)[C@H](C)CN([C@H](C)CO)S3(=O)=O)cc1	.	.	.	-5.2
CC(=O)c1cccc(NC(=O)COC(=O)c2n[nH]c3ccccc23)c1	-3.0	-5.2	-80.5*	-4.7	JMH597 growth=11.2;BB721 const-QS lum=94.7*;BB721 growth=-2.7;JMH597 AI-2 mod=96.6*
COCC(=O)Nc1ccc2c(c1)[C@@H]1C[C@@H](CC(=O)NCc3ccccc3OC)O[C@H](CO)[C@@H]1O2	.	.	.	-4.4
Cc1ccc(CNC(=O)C2CCN(S(=O)(=O)c3cccnc3)CC2)cc1	0.6	4.5	?	-4.1	JMH597 growth=29.1;BB721 const-QS lum=92.8*;BB721 growth=7.5;JMH597 AI-2 mod=95.0*
O=C(Cn1c(=O)oc2cc(S(=O)(=O)N3CCCC3)ccc21)NCc1ccccn1	1.1	-4.9	-96.8*	12.7	JMH597 growth=6.1;BB721 const-QS lum=99.2*;BB721 growth=-52.1;JMH597 AI-2 mod=99.2*
COc1ccc(C(=O)Cn2nnc(-c3cccs3)n2)cc1	-3.9	-53.9	-80.5*	0.5	JMH597 growth=24.3;BB721 const-QS lum=92.7*;BB721 growth=-11.3;JMH597 AI-2 mod=95.6*
CCOc1ccc2[nH]c3ncccc3c(=O)c2c1	-6.8	-6.4	8.2	-0.6
CCc1ccc(OCC(=O)N/N=C(\C)c2ccc(O)cc2O)cc1	1.8	-3.5	-78.0*	1.9
Cn1cnc(S(=O)(=O)N2CC[C@H]3[C@H](CO)Nc4ccc(-c5cccc(F)c5)cc4[C@H]32)c1	.	.	.	-0.3
